BAZ2B block – qHTS Assay for Inhibitors of BAZ2B; AlphaScreen BAZ2B-H3K14Ac peptide displacement; AID 504333, 2011; Potency, µM (series often up to 114 µM), inactives show top-dose activity change, negative = inhibition, most hits filed as inhibitors; Bromodomain adjacent to zinc finger domain protein 2B (Homo sapiens), Q9UIF8; hit rate 4.4% among 360,000; also: potency is read from the fitted curve at half-maximal effect; % is scaled to controls: 0 for no effect and ±100 for the full control effect; nearly all actives have a fitted effect of over 60% in size
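Protein-peptide AlphaScreen: BAZ2B 50 nM, b-H3K14Ac 50 nM, 1x PBS pH 7.4 + 0.01% Tween-20. Preincubation 30 min RT; cpd 30 min RT (top 110 uM); beads 20 min RT, light-protected.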
HP1b chromo inh – HTS for Inhibitors of HP1-beta Chromodomain Interactions with Methylated Histone Tails | Chromobox protein homolog 1 (Homo sapiens), P83916 | AlphaScreen HP1-beta / biotin-H3K9me3 peptide binding | Potency, µM (top dose mostly 114 µM), inactives show at the highest dose activity change, negative = inhibition, actives largely listed as inhibitors | hit rate 0.56% among 390,000; also: potency is read from the fitted curve at half-maximal effect; nearly all actives have a fitted effect of over 70% in size
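HP1-beta protein (50 nM final) preincubated 30 min at room temperature with biotinylated H3(1-18)K9me3 peptide (50 nM) in PBS pH 7.4, 0.01% Tween-20, then compound added for 30 min. AlphaScreen streptavidin donor/nickel chelate acceptor beads (10 ug/mL final), 30 min dark, luminescence read.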
G9a block – qHTS Assay for Inhibitors of Histone Lysine Methyltransferase G9a; Potency, µM (doses to about 102 µM), for the others: at the highest dose activity, negative = inhibition, actives largely listed as inhibitors; hit rate 8.8% among 350,000; G9a H3K9 monomethylation, AlphaScreen, 2 h; Histone-lysine N-methyltransferase EHMT2 (Homo sapiens), Q96KQ7; also: potency is read from the fitted curve at half-maximal effect; % is scaled to controls: 0 for no effect and ±100 for the full control effect; nearly all actives have a fitted effect of over 75% in size
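Compounds were preincubated with 20 nM G9a for 15 min, after which biotinylated H3K9 peptide (500 nM) and SAM (20 uM) started a 2 h room-temperature reaction. Monomethylated product was quantified by antibody-based AlphaScreen chemiluminescence.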
L3MBTL1 inh – qHTS Assay for the Inhibitors of L3MBTL1; Lethal(3)malignant brain tumor-like protein 1 (Homo sapiens), Q9Y468; hit rate 0.66% among 230,000; Potency, µM (titrated, usually from 57.1 µM), for inactives: top-dose activity, negative = inhibition, actives largely listed as inhibitors; AlphaScreen L3MBTL1–H3K9me1 peptide binding; also: potency is read from the fitted curve at half-maximal effect; % is scaled to controls: 0 for no effect and ±100 for the full control effect; nearly all actives have a fitted effect of over 60% in size
Target sequence (Q9Y468 whole entry, looked up): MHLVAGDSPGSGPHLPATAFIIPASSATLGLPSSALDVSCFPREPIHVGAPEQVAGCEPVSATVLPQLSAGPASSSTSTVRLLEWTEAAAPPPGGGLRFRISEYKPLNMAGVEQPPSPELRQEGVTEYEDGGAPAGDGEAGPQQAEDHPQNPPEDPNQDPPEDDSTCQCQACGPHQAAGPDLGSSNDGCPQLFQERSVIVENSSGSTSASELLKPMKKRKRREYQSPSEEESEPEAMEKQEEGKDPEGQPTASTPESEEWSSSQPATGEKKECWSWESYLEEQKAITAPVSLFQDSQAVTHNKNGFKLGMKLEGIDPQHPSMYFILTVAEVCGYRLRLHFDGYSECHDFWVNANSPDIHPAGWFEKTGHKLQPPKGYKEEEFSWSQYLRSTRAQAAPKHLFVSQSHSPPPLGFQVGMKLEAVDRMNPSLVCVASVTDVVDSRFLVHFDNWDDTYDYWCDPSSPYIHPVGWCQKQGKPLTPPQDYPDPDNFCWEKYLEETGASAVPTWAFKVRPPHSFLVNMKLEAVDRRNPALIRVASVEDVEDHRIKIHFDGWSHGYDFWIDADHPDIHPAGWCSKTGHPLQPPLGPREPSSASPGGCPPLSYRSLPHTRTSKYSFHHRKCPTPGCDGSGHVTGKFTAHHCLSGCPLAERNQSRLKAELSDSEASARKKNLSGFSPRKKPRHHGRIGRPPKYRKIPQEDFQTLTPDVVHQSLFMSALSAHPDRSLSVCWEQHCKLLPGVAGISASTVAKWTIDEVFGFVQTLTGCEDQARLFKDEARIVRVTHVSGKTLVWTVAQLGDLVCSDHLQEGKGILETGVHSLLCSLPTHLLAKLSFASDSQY
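AlphaScreen proximity signal between nickel-chelate acceptor and streptavidin donor beads (final 10 ug/mL) reports binding of 50 nM L3MBTL1 to 75 nM biotin-H3 K9me1 peptide; complex incubated with compounds 30 min at room temperature; cefsulodin titration as control.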
PI5P4K alpha inh – qHTS for Inhibitors of phosphatidylinositol 5-phosphate 4-kinase (PI5P4K). hit rate 1.2% among 330,000. max response, %. AID 652105, 2013. PI5P4Kalpha enzyme, ADP-Glo luminescence, 60 min; stronger effect = lower value. Phosphatidylinositol 5-phosphate 4-kinase type-2 alpha (Homo sapiens), P48426; active = max response of -50% or lower; inconclusive = between -30% and -50%; inactive = -30% or higher; also: value at the top dose of about 77 µM; % is scaled to controls: 0 for no effect and ±100 for the full control effect
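Enzyme plus substrate dispensed, test compounds pinned in, then ATP (5 microM final) added. After 60 min at RT, ADP-Glo reagent 1 for 45 min and reagent 2 for 30 min preceded luminescence imaging.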
JMJD2A Tudor inh – qHTS Assay for Inhibitors of JMJD2A-Tudor Domain | Lysine-specific demethylase 4A (Homo sapiens), O75164 | AlphaScreen JMJD2A-Tudor / H3K4me3 peptide binding | Potency, µM (top dose mostly 114 µM), without a hit: at the top dose activity change, negative = inhibition, hits mostly inhibitors | hit rate 4.4% among 390,000 | AID 504339, 2011; also: potency is read from the fitted curve at half-maximal effect; % is scaled to controls: 0 for no effect and ±100 for the full control effect; nearly all actives have a fitted effect of over 50% in size
The depositor's hits bear a star; ? = inconclusive; / = no result given; [ ] = another dose, or the depositor's remark. In the library only some 11% were active in any assay of this set; here they are far more common. Unless noted, calls follow the shape of the dose curve; as a rule, active = well fitted inhibition curve with a large enough effect; inconclusive = small, poorly fitted or top-dose-only effect; inactive = no such curve, though single readings can be large or run the other way.

SMILES	BAZ2B block	HP1b chromo inh	G9a block	L3MBTL1 inh	PI5P4K alpha inh	JMJD2A Tudor inh
CC(C(=O)Nc1ccc(Br)cc1)N(C)CC(=O)NCc1ccco1 (stereo not drawn)	-5%	25%	8.9µM*	-3%	3	-7%
CSc1ccc(CCNC(=O)CN2C(=O)COc3ccc(S(=O)(=O)N4CCCC4)cc32)cc1	?	18%	-33%[59 µM]	/	/	-21%
NC(=O)[C@@H]1CCCNc2c(I)cc([N+](=O)[O-])cc2C(=O)N[C@@H](CO)C(=O)NCC(=O)N1	-1%	45%	79µM*	7%	-4	-6%
O=C1NC2=C(CCc3ccccc32)C(c2ccccc2)N1 (stereo not drawn)	-3%	45%	45µM*	4%	1	-17%
CNc1ccc(Br)cc(C(=O)/C=C/c2cc(OC)ccc2OC)c1=O	28µM*	-30%	4.5µM*	14µM*	-28	25µM*
Cc1ccc(S(=O)(=O)/N=C2/NC(=O)/C(=C\c3ccco3)S2)cc1	-13%	0%	40µM*	-10%	-13	-31%
O=C1N/C(=N/S(=O)(=O)c2ccccc2)S/C1=C/c1cccnc1	2%	36%	?	3%	-57*	-3%
Cc1cc(C)n2cc(CSc3nnnn3-c3ccc(Cl)cc3)nc2n1	2%	22%	40µM*	2%	-1	-20%
CC(C)(C)c1ccc(OCC(=O)Nc2ccc3c4c(cccc24)C(=O)NC3=O)cc1	-5%	8%	/	2%	-1	79µM*
Oc1cccc(/C=N/N2CCN(c3ccccn3)CC2)c1	-27%	17%	/	-5%	-9	-17%
O=[N+]([O-])c1ccccc1CN1CCN(S(=O)(=O)c2ccccc2)CC1	/	?	/	/	-5	20µM*
Cc1noc(C)c1COC(=O)c1ccc2c(c1)S(=O)(=O)c1ccccc1C2=O	?	-7%	32µM*	-6%	/	-29%
COCCCNC(=S)Nc1cc2oc3ccccc3c2cc1OC	?	35%	29%	/	7	-23%
NC(=O)C1(N2CCCCC2)CCN(C(=O)Nc2ccc(Cl)c(Cl)c2)CC1	-4%	19%	0%[59 µM]	/	/	-19%
Cc1cccc(Oc2nc3c(c(=O)n(C)c(=O)n3C)n2C)c1C	-2%	34%	12%[59 µM]	/	/	-10%
COc1ccc(CCNC(=O)c2nnn(CC(=O)Nc3cccc(F)c3)c2N)cc1OC	50µM*	3%	45µM*	10%	8	?
O=C(CSc1ncccn1)NCc1ccc(F)cc1	/	31%	14%[59 µM]	1%	/	-7%
Cc1ccc(-c2nc(CSc3nnc(C)n4c3cc3occc34)c(C)o2)cc1	-15%	24%	-4%[59 µM]	/	/	-16%
O=C1CC(SCc2nc3ccccc3[nH]2)C(=O)N1c1cccc(Cl)c1 (stereo not drawn)	0%	32%	18µM*	/	-12	-22%
Cc1ccccc1C(=O)NC(=S)Nc1sc2c(c1C#N)CCCC2	-37%	-11%	?	-11%	7	?
CCN1CCOC(=O)C1CC(=O)Nc1ccc(C)c(Cl)c1 (stereo not drawn)	-23%	23%	2µM*	/	/	-16%
O=C(O)/C=C/c1ccccc1	/	/	25%[59 µM]	/	/	/
NC(=O)c1ccc(-c2c(-c3ccccc3)sc3ccccc23)cc1	8%	33%	4%[0.501 µM]	-2%	2	-3%
COC(=O)C1=C(CSc2nncn2C)NC(=O)NC1c1cc(C)ccc1C (stereo not drawn)	10%	35%	22µM*	7%	-8	-13%
Cc1[nH]nc(N)c1N=Nc1ccc(Br)cc1	40µM*	/	/	?	/	/
SMILES	BAZ2B block	HP1b chromo inh	G9a block	L3MBTL1 inh	PI5P4K alpha inh	JMJD2A Tudor inh
Cc1coc2c1c(C)cc1oc(=O)c(CC(=O)NCc3ccc(Cl)cc3)c(C)c12	-3%	39%	-1%[59 µM]	/	/	-8%
CC(=O)c1cccc(NC(=O)CCn2nc(C)c(S(=O)(=O)N3CCCCC3)c2C)c1	?	51%	39%[59 µM]	/	/	1%
CC(=O)NCCNC(=O)c1ccc2c(=O)n(CCc3ccccc3)c(=O)[nH]c2c1	2%	20%	3%[59 µM]	/	/	-7%
O=C(COC(=O)c1ccc(O)cc1O)N=c1sccn1Cc1ccccc1Cl	11%	5%	?	-14%	-17	-25%
CCNC(=O)N1c2ccc(OC)cc2C(C)=CC1(C)C	?	-3%	50µM*	-10%	/	-31%
O=C(COc1ccccc1Cl)NCC1(N2CCOCC2)CCCCC1	-11%	50%	-4%[59 µM]	/	/	-17%
CC(c1ccco1)N(C(=O)c1ccccc1NS(=O)(=O)c1cc([N+](=O)[O-])ccc1Cl)c1ccccn1 (stereo not drawn)	79µM*	-12%	4µM*	-10%	-3	25µM*
Cc1ccc2c(c1)-c1cc(C)nn1C(c1cc(Br)ccc1O)N2 (stereo not drawn)	11%	34%	43%[59 µM]	/	/	-11%
COC(=O)c1cc(OC)c(OC)cc1NC(=O)c1ccc2c(c1)CCN2S(=O)(=O)c1ccccc1	-10%	13%	7%[59 µM]	/	/	-1%
CCN(CC)NC(=O)Nc1ccccc1	-12%	1%	2%	?	-2	-12%
O=c1c(-c2ccc([N+](=O)[O-])cc2)coc2c(O)c(O)ccc12	40µM*	2%	8.9µM*	/	-7	-36%
O=c1oc(-c2ccc([N+](=O)[O-])cc2)nc2ccccc12	-7%	12%	-3%	?	0	-18%
COC(=O)c1ccccc1NC(=O)CNc1cc(OC)c(OC)cc1C	45µM*	-23%	20µM*	-14%	-5	?
CCOC(=O)c1cnc(SC2CC(=O)N(c3ccc(OC)c(OC)c3)C2=O)nc1N (stereo not drawn)	13%	19%	20µM*	-6%	/	-7%
Cn1cccc1C(=O)C(=O)Nc1cc(Cl)cc(Cl)c1	4%	-3%	15%	-8%	?	16µM*
COc1ccccc1Cn1cc(C(=O)c2ccc(C)cc2)c(=O)c2cc3c(cc21)OCCO3	-30%	6%	-39%[59 µM]	/	/	-29%

Bioassay records deposited in PubChem by National Center for Advancing Translational Sciences (NCATS).
